Inconclusive results are not listed. The source made the active and inactive calls. Unless noted, the call rests on the fitted dose curve; in most records, active means well fitted curve in the direction sought with a large enough effect; inconclusive means small, poorly fitted or top-dose-only effect, or another doubt; inactive means no such curve, though single readings can be large; an effect the other way counts as inactive or inconclusive.

The target of assay [1] is DNA repair nuclease/redox regulator APEX1 (Homo sapiens) (UniProt P27695). The experiment in a line: qHTS Validation Assay for Inhibitors of the Human Apurinic/apyrimidinic Endonuclease 1 (APE1) (AID 1705; further: potency means the concentration at half of the fitted maximal effect). The method, boiled down:
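Fluorogenic double-stranded THF abasic-site substrate (5'-TAMRA/3'-BHQ-2), 50 nM final. Enzyme preincubated with compound 15 min at room temperature, then substrate added. Kinetic fluorescence (ex 525/em 598 nm) read three times at 60 s intervals; activity taken as third-minus-first read difference.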
For orientation: qHTS replaces the single test concentration by a dilution series.

The nature of assay [2]: Counterscreen for APE1 Inhibitors: Fluorescent Dye Displacement Validation Assay (AID 1707). Further: potency means the concentration at half of the fitted maximal effect. The method, boiled down: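 Thiazole Orange displacement from dsDNA: 250 nM ThO with 50 nM TAMRA-labelled abasic-site (tetrahydrofuran) duplex in 50 mM Tris-HCl pH7.5, 50mM NaCl, 2 mM MgCl2, 0.01% Tween-20. Loss of endpoint fluorescence (ex 480 nm, em 540 nm) flags DNA binders.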
In general terms: Counterscreens check selectivity or assay interference.

Assay [3] addresses Endonuclease 4 (Escherichia coli (strain K12)) (UniProt P0A6C1). The assay is described as follows: Counterscreen for APE1 Inhibitors: qHTS Validation Assay for Inhibitors of Endonuclease IV (AID 1708). In short, it runs like this:
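2 nM enzyme was preincubated with compounds for 15 min at room temperature in 50 mM Tris-HCl pH 7.5, 50 mM NaCl, 2 mM MgCl2, 1 mM DTT, 0.01% Tween-20. 50 nM THF-abasic TAMRA/BHQ-2 duplex substrate started the reaction.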

A short description of assay [4]: qHTS for differential inhibitors of proliferation of Plasmodium falciparum line 7G8 (AID 1815).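 Further: parasite growth measured after three days of incubation.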 Further: potency means the concentration at half of the fitted maximal effect.
Assay [5] in a line: qHTS for differential inhibitors of proliferation of Plasmodium falciparum line D10 (AID 1877).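 Further: parasites grown with compound for 72 h before DNA staining.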 Further: potency means the concentration at half of the fitted maximal effect.
The nature of assay [6]: qHTS for differential inhibitors of proliferation of Plasmodium falciparum line W2 (AID 1883).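 Further: parasites grown with compound for 72 h before lysis and staining.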 Further: potency means the concentration at half of the fitted maximal effect. To be noted: Potency: Plasmodium falciparum W2 proliferation inhibition.
Assay [7] addresses Ferritin light chain (Equus caballus) (UniProt P02791). The experiment in a line: qHTS Validation Assay for Identification of Novel General Anesthetics (AID 2323). Further: series mostly up to about 77 µM. In short, it runs like this:
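Horse-spleen apoferritin (10 uM) in PBS with 50% saturated 1-aminoanthracene; compounds pin-transferred, 10 min at room temperature. Fluorescence read at 380/535 nm, normalized to free 1-AMA and 1-AMA/apoferritin values; four-parameter Hill fit.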

Assay [8] addresses RecQ-like DNA helicase BLM (Homo sapiens) (UniProt P54132). The experiment in a line: qHTS Validation Assay for Inhibitors of Bloom's syndrome helicase (BLM) (AID 2364). Further: potency means the concentration at half of the fitted maximal effect. In short, it runs like this: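 BLM 50 nM in 25 mM Tris-HCl pH 8.0, 5 mM NaCl, 2 mM MgCl2, 1 mM DTT, 0.01% Tween-20, 2.5 ug/ml poly(dI-dC); 15 min cpd preinc, RT. Start: 200 nM forked DNA + 2 mM ATP (final). TAMRA read, 2 reads 2 h apart.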

Assay [9] in a line: Cytometric Cell-Based qHTS for Inhibitors of the mTORC1 Signaling Pathway in MEF (Tsc2-/-, p53-/-) Cells (AID 2660).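 Further: percent of cells above a phospho-rpS6 to PI ratio cutoff in each well; series mostly up to about 38 µM.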 The method, boiled down: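 Readout: Alexa-488 phospho-rpS6 (Ser235/236) intensity divided by PI intensity, thresholded against 7.5 nM rapamycin wells and reported as % positive cells. PI cell count served as the viability measure. Compound exposure was 24 hrs at 37 degree Celsius.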

A short description of assay [10]: High Content Imaging Cell-Based qHTS for Inhibitors of the mTORC1 Signaling Pathway in MEF (Tsc2-/-, p53-/-) Cells (AID 2666).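 Further: percent of cells scored positive for phospho-rpS6 Ser235/236 immunostaining by imaging.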 The method, boiled down:
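Read-out: % positive cells per well, with thresholds from highest- and lowest-signal wells, based on phospho-rpS6 (Ser235/236) intensity normalized to Hoechst nuclear stain. Cells: Tsc2-/-, p53-/- MEFs carrying empty vector; compound 24 hrs, 37 degree Celsius.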

A short description of assay [11]: High Content Imaging Cell-Based qHTS for Inhibitors of the mTORC1 Signaling Pathway in MEF Cells (AID 2667).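 Further: Tsc2-/- p53-/- MEFs stably re-expressing wild-type Tsc2 exposed 24 h; series mostly up to about 38 µM.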 The method, boiled down:
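MEF (Tsc2-/-, p53-/-, WT Tsc2 re-expressed); cpd 24 h, 37 °C; PFA fix; Alexa-488 anti-p-rpS6 Ser235/236, PI, Hoechst; IN Cell imaging; Hoechst/Alexa-488 intensity ratio; % active cells, thresholds set from rapamycin and DMSO wells.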

Assay [12] is described as follows: qHTS for differential inhibitors of proliferation of Plasmodium falciparum line GB4 (AID 1816).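 Further: parasite growth measured after 72 h incubation.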 Further: potency means the concentration at half of the fitted maximal effect. To be noted: Potency: Plasmodium falciparum GB4 proliferation inhibition.
Assay [13] can be described thus: qHTS for differential inhibitors of proliferation of Plasmodium falciparum line 3D7 (AID 1876). Further: potency means the concentration at half of the fitted maximal effect.
Assay [14] in a line: qHTS for differential inhibitors of proliferation of Plasmodium falciparum line Dd2 (AID 1882). Further: nearly all actives have a fitted effect of over 65% in size. Further: potency means the concentration at half of the fitted maximal effect. To be noted: Potency: Plasmodium falciparum Dd2 proliferation inhibition. The method, boiled down:
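SYBR Green I DNA fluorescence read-out, ex 485/em 535 nm. Signals were normalized to 0.29 uM artemisinin and DMSO wells, then corrected using vehicle-only plates flanking each stack. Parasite growth ran 72 h in erythrocytes before lysis.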

The nature of assay [15]: qHTS for differential inhibitors of proliferation of Plasmodium falciparum line HB3 (AID 1886).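 Further: parasites grown with compound for 72 h before SYBR Green readout.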 Further: potency means the concentration at half of the fitted maximal effect. Particulars: Potency: Plasmodium falciparum HB3 proliferation inhibition.
Assay [16] is described as follows: qHTS Assay for Modulators of Human Peripheral Myelin Protein 22 (PMP22) Expression/Activity (AID 1967; active means well fitted curve in the direction sought with a large enough effect in the signal ratio; the % refers to the signal ratio). The method, boiled down:
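Mouse MSC80 Schwann cells carrying Pmp22 promoter–green click beetle luciferase plus EF-alpha–red luciferase control, dosed 24 h at 37 °C. Dual-filter luminescence, overlap-corrected; %Activity from green/red ratio normalised to untreated cells, concentration-response curves fitted.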

In assay [17] the target is ATP-dependent DNA helicase Q1 (Homo sapiens) (UniProt P46063). The assay is described as follows: qHTS Validation Assay for Inhibitors of RecQ-Like Dna Helicase 1 (RECQ1) (AID 2353). Further: potency means the concentration at half of the fitted maximal effect. The method, boiled down:
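50 nM RECQ1T1 preincubated 15 min with compound in Tris pH 8.0 buffer with MgCl2, DTT, Tween-20 and 2.5 ug/ml poly(dI-dC); started with 200 nM TAMRA/BHQ-2 forked duplex and 2 mM ATP. Unwinding read as fluorescence (525/598 nm), two reads 2 h apart.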

Sequence of Ferritin light chain (Equus caballus) (P02791 2-175 limits assumed): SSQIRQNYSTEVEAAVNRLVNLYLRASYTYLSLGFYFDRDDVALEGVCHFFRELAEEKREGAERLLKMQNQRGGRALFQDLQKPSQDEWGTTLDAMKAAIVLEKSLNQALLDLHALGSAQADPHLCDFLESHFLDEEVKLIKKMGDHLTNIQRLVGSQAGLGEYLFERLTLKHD
Sequence of DNA repair nuclease/redox regulator APEX1 (Homo sapiens) (P27695 whole entry, looked up): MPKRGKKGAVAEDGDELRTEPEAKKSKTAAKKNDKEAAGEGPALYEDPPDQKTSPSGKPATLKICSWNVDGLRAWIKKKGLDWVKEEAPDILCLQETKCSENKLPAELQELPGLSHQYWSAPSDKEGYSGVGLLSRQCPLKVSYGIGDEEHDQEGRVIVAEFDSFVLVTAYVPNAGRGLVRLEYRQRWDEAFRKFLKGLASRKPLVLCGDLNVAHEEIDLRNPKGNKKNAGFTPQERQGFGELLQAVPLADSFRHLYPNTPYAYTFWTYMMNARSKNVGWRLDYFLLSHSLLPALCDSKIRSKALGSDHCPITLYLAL
Sequence of ATP-dependent DNA helicase Q1 (Homo sapiens) (P46063 whole entry, looked up): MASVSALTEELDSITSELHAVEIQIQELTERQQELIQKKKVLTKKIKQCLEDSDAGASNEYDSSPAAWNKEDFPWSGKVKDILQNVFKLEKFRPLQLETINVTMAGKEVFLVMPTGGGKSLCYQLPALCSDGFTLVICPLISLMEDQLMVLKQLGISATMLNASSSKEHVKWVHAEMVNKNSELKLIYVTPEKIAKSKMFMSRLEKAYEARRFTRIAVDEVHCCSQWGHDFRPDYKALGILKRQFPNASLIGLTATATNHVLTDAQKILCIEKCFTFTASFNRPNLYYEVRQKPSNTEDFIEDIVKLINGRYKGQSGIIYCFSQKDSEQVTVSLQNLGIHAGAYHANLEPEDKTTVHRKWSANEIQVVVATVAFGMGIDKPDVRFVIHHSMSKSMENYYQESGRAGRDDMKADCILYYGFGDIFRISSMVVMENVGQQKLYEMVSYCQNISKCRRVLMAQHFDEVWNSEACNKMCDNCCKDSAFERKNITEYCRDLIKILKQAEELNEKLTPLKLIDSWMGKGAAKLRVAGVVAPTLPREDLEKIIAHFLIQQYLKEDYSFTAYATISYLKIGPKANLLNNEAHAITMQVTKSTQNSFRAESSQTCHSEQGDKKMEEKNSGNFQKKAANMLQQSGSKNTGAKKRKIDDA
Sequence of RecQ-like DNA helicase BLM (Homo sapiens) (P54132 whole entry, looked up): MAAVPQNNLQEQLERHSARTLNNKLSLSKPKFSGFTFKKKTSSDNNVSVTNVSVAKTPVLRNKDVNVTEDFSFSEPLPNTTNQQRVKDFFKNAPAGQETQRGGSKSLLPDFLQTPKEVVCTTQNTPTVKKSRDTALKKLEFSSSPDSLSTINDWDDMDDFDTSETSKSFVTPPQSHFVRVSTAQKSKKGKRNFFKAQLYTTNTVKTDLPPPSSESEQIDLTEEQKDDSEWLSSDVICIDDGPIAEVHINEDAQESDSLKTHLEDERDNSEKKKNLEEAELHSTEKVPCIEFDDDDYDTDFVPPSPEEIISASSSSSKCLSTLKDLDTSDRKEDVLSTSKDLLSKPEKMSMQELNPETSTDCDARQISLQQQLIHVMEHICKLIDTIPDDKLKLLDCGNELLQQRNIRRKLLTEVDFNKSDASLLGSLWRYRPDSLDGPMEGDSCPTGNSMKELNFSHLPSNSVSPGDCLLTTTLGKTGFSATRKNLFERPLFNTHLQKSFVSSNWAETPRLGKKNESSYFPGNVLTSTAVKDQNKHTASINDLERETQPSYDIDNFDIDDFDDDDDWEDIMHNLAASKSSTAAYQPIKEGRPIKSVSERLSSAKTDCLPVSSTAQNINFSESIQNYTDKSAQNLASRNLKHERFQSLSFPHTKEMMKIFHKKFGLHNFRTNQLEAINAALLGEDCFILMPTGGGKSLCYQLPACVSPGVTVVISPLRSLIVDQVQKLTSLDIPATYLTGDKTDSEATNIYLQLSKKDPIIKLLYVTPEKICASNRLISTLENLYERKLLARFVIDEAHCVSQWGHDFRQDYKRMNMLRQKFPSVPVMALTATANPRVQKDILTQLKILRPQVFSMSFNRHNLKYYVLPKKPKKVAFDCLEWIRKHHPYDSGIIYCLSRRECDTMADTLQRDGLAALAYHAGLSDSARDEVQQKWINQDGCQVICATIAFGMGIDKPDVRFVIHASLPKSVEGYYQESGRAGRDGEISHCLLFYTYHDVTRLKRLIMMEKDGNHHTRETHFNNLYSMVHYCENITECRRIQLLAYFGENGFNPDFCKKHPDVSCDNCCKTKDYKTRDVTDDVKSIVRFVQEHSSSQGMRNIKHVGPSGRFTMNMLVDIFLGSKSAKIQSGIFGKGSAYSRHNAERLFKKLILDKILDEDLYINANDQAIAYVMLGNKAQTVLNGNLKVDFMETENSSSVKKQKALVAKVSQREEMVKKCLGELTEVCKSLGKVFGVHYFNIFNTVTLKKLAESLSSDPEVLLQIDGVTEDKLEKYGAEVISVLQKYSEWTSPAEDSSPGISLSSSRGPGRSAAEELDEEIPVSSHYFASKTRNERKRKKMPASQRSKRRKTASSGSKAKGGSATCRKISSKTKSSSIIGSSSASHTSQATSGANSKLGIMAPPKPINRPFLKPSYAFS

Consider `COc1ccc2c(c1)C13CCCCC1C(C2)N(C)CC3` (stereo unspecified), for which the Potency result in assay [1], in assay [2], in assay [3], in assay [5], in assay [8] and in assay [9] was “inactive” throughout. Moreover, the Potency entry in assay [10] and in assay [11] was “inactive” in each case. The Potency in assay [4] was 3.16 µM (active); in [6], 0.891 µM (active). The compound was classed as inactive in [7].
As for `CC(=O)c1c(O)c(C)c(O)c(Cc2c(O)c3c(c(C(=O)/C=C/c4ccccc4)c2O)OC(C)(C)C=C3)c1O`, the Potency result in assay [1], in assay [3], in assay [9], in assay [10] and in assay [11] was “inactive” each time. The Potency in assay [4] is 3.16 µM (active); in assay [12], 3.16 µM (active); in [13], 3.98 µM (active); in [5] it was 10 µM (active); in assay [14], 7.94 µM (active); in assay [6], 3.55 µM (active). For the same compound, the Potency in assay [15] is 5.62 µM (active).
In the case of `C[N+](C)(C)CCOC(=O)CBr`, the Potency result in assay [1], in [3], in assay [4], in [12], in [13] and in [5] was “inactive” in each case. Besides, the Potency entry in assay [14], in assay [6], in assay [15], in [17], in assay [8] and in assay [9] was “inactive” throughout. Further, the Potency entry in [10] and in assay [11] was “inactive” each time. Further, the result in assay [16] and in assay [7] was inactive.
Take `CCCN1CC[C@@H]2c3cc(O)ccc3CC[C@@H]21`: the Potency entry in assay [1], in [2], in assay [13], in [14], in assay [15] and in [8] was “inactive” in each case. The Potency result in assay [9], in assay [10] and in assay [11] was “inactive” each time. In addition, in assay [6], the Potency was 10 µM (active). The result in [16] and in assay [7] was inactive.
As to `CC12NC(Cc3ccccc31)c1ccccc12` (stereo unspecified), the Potency entry in assay [1], in assay [2], in assay [3], in [13], in [5] and in assay [15] was “inactive” each time. The Potency result in assay [17], in [9], in assay [10] and in assay [11] was “inactive” throughout. Also, the Potency in assay [12] was 5.01 µM (active); in assay [14], 7.94 µM (active); in [6], 4.47 µM (active). In addition, the compound was classed as inactive in assay [16] and in assay [7].
Turning to `O=c1c2ccccc2[se]n1-c1ccccc1`, the Potency entry in assay [1], in assay [2], in [3], in assay [17], in [8] and in [10] was “inactive” in each case. Also, the Potency entry in assay [11] is “inactive”. The Potency was 14.1 µM (active) in assay [4], 14.1 µM (active) in [12] and 17.8 µM (active) in [6]. In addition, in [7], the result was inactive.
Turning to `CC(C)(C)c1o[nH]c(=O)c1CC(N)C(=O)O` (stereo unspecified), the Potency entry in assay [1], in assay [2], in assay [4], in assay [12], in assay [13] and in assay [5] was “inactive” throughout. Further, the Potency entry in assay [14], in [15], in assay [9], in assay [10] and in assay [11] was “inactive” in each case. The compound was called inactive in assay [16] and in [7].
Regarding `NC(=O)c1cc(N2CC2)c([N+](=O)[O-])cc1[N+](=O)[O-]`, the Potency entry in [1], in [2], in assay [3], in [4], in [13] and in assay [5] was “inactive” each time. In addition, the Potency entry in assay [14], in assay [15], in assay [17], in assay [9], in assay [10] and in assay [11] was “inactive” throughout. The call in [7] was inactive.
On to `CN(N=O)c1cc(O)ccc1O`, for which the Potency in [1] is 1.41 µM (active); in assay [2], 14.1 µM (active); in assay [17] it was 7.94 µM (active); in [8], 28.2 µM (active). The Potency entry in [3], in assay [4], in assay [13], in assay [5], in assay [14] and in [6] was “inactive” throughout. The Potency result in assay [15] and in assay [11] was “inactive” each time. The result in assay [7] was inactive.
